From PubChem BioAssay (EPA / NIEHS) come the findings set out here.

The AC50 is the concentration at which the activity in the assay is half-maximal.

Active and inactive are the calls of the source. The calls were made as follows: active = hit-call score of the fitted dose curve at least 0.9, where 1 is the maximum; inactive = score below 0.9.

A short description of this experiment: CCTE_Padilla_ZF_Score.General: CCTE's 144 Hour Post-fertilization zebrafish Assay Score for General Malformation, Padilla Lab (AID 2284411). Here is the method: CCTE_Padilla_ZF_Phenotype_Score is a whole embryo, multiplexed assay using zebrafish ova exposed for 144 hours post fertilization on a 96-well plate.CCTE_Padilla_ZF_Score.General is one of one assay component(s) measured or calculated from the CCTE_Padilla_ZF_Phenotype_Score assay. It is designed to make measurements of zebrafish development as detected with brightfield microscopy of developing zebrafish embryos.Data from the assay component CCTE_Padilla_ZF_Score.General was analyzed into 1 assay endpoints. This assay endpoint, CCTE_Padilla_ZF_Score.General, was analyzed in the positive analysis fitting direction relative to DMSO as the negative control and baseline of activity. Using a type of viability reporter, gain-of-signal activity can be used to understand changes in developmentals as they relate to the whole embryo. To generalize the intended target to other relatable targets, this assay endpoint is annotated to the zebrafish development intended target family, where the subfamily is embryonic morphogenesis.
Zebrafish husbandry: Wild type adult zebrafish (Danio rerio; undefined outbred stock obtained from Aquatic Research Organisms, Hampton, NH, 03842) were housed in an AAALAC-approved animal facility at 28C with a 14:10 h light: dark cycle (lights on at 08:30 h). Adult fish (2-3 females per male; density = 15-20 adults per tank) were kept in one of several 9-liter (L) flow-through colony tanks (Aquaneering Inc., San Diego, CA). All adults in a colony tank were placed in a 2 L (static) breeding tank (Aquatic Habitats, Apopka, FL) one hour prior to light onset. Typically, adults from two to three colony tanks were mated on the same day. Two hours after light onset the adults were returned to the colony tank. All embryos were gathered from each breeder tank, pooled, and placed in a 28C water bath for 2 h, followed by two washes with 0.06% bleach (v/v) in 10% Hanks' Balanced Salt Solution (13.7 mM NaCl 0.54 mM KCl, 25 uM Na2HPO4, 130 uM CaCl2 100 um MgSO4 and 420 um NaHCO3,), hereafter referred to as Hanks' solution, for 5 min in order to remove any residual bacteria or fungi. Immediately following washing, the embryos were examined, and healthy embryos were separated from dead or unfertilized eggs and moved into fresh Hanks'. Chemical exposures: Zebrafish embryos were exposed in 96-well plates. Between 6- and 8-hours post fertilization (hpf), healthy embryos (with chorions) were transferred, one embryo per well, into 96 well (0.5 mL) microtiter plates (Cell Culture-Treated, Flat-Bottom Microplate 96 well [Corning Costar, Kennebunk, ME; Cat 09-761-145]) filled with 200 uL of Hanks' solution. A random number generator was used to assign the order in which the rows of embryos were plated in 96 well plates each week. After plating, the embryos were dosed with 0.8 uL of the chemical dosing solution then immediately sealed with AlumaSeal II (Excel Scientific Inc, Victorville, CA) to prevent volatilization of the chemicals, and then placed in a leakproof secondary container. These containers were placed in an incubator maintained on a 14:10 h light: dark cycle at 26C for rearing. On 5 dpf, live larvae were gently moved out of the plate with test chemicals and into a new 96 well mesh plate (Millipore Corp., Bedford, MA) with just the Hanks' solution. Once within the mesh well plate, the animals were rinsed with 400 uL of fresh Hanks' three times, and then the plates were covered with a non-adhesive material (Microseal A, BioRad, Hercules, CA), plate lid added, and then plate sides wrapped in Parafilm (PM992, Bermis Company, Neenah, WI), and returned to the incubator. […]
Take `FC(F)(F)C(F)(F)C(F)(F)C(F)(F)C(F)(F)C(F)(F)C(F)(F)I`: the concentration at half-maximal activity (AC50) was 11.8 µM (active).

As for `OCC(F)(F)C(F)(F)C(F)(F)C(F)(F)C(F)(F)C(F)(F)F`, the result was inactive.

For the molecule `FC(F)(I)C(F)(F)C(F)(F)C(F)(F)I`, the AC50 is 24.3 µM (active).

Consider `O=C(O)C(F)(F)C(F)(F)F`, for which the molecule was classed as inactive.

Take `CCCCCCS`: the molecule was classed as inactive.

Regarding `FC(F)(F)C(F)(F)C(F)(F)C(F)(F)C(F)(F)C(F)(F)C(F)(F)Br`, the result was inactive.

For `O=C(O)C(F)(F)C(F)(F)C(F)(F)C(F)(F)C(F)(F)C(F)(F)C(F)(F)C(F)(F)C(F)(F)C(F)(F)C(F)(F)C(F)(F)F`, the molecule was classed as inactive.

As to `CCO[Si](CCC(F)(F)C(F)(F)C(F)(F)C(F)(F)C(F)(F)C(F)(F)F)(OCC)OCC`, the call was inactive.

Consider `CCCCCCCCCCCCCCCC[N+](C)(C)Cc1ccccc1`, for which the molecule was called inactive.

For `FC(F)(F)C(F)(F)C(F)(F)C(F)(F)C(F)(F)C(F)(F)CC1CO1` (stereo not given), the result was inactive.

`FC(F)(Br)C(F)(F)C(F)(F)C(F)(F)C(F)(F)C(F)(F)Br`: the result was inactive.

As for `O=C(O)C(F)(OC(F)(F)C(F)(OC(F)(F)C(F)(F)C(F)(F)F)C(F)(F)F)C(F)(F)F` (stereo not given), the molecule was called inactive.

For the molecule `OCC(F)(F)C(F)(F)C(F)(F)C(F)(F)C(F)(F)C(F)F`, the molecule was called inactive.

Regarding `CCCCCCC(C)OC(=O)CCCCC(=O)OC(C)CCCCCC` (stereo not given), the result was inactive.

`FC(F)(F)C(F)(F)C(F)(F)C(F)(F)C(F)(F)C(F)(F)CCS`: the outcome was inactive.

As to `OCCCC(F)(F)C(F)(F)C(F)(F)C(F)(F)C(F)(F)C(F)(F)C(F)(F)F`, the molecule was classed as inactive.

Consider `Nc1ccc([N+](=O)[O-])cc1O`, for which the call was inactive.

Regarding `OCC(F)(F)C(F)(F)C(F)(F)F`, the result was inactive.

`FC(F)(F)C(F)(F)C(F)(F)C(F)(F)C(F)(F)CCI`: the AC50 is 54.7 µM (active).

On to `O=C(O)C(F)(F)C(F)(F)OC(F)(F)F`, for which the call was inactive.

On to `FC(F)(F)C(F)(F)C(F)(F)C(F)(F)C(F)(F)C(F)(F)C(F)(F)C(F)(F)CCS`, for which the molecule was called inactive.

As for `C=CC(F)(F)C(F)(F)C(F)(F)C(F)(F)C(F)(F)C(F)(F)C(F)(F)C(F)(F)F`, the molecule was classed as inactive.

On to `CC(C)(C)C(=O)CC(=O)C(F)(F)C(F)(F)C(F)(F)F`, for which the AC50 is 26.4 µM (active).

In the case of `O=C(O)C(F)(F)C(F)(F)C(F)(F)F`, the result was inactive.

On to `O=C(O)C(F)(F)C(F)(F)C(F)F`, for which the outcome was inactive.

As for `CCCCNc1ccccc1`, the call was inactive.

For `FC(F)(F)C(F)(F)CNCC(F)(F)C(F)(F)F`, the call was inactive.

As to `C=CC(=O)OCC(F)(F)C(F)(F)C(F)(F)C(F)(F)COC(=O)C=C`, the result was inactive.

Take `O=C(O)C(F)(F)C(F)(F)C(F)(F)C(F)(F)C(F)(F)C(F)(F)C(F)(F)C(F)(F)C(F)(F)C(F)(F)C(F)(F)C(F)(F)C(F)(F)F`: the result was inactive.

On to `O=P(O)(O)OCCC(F)(F)C(F)(F)C(F)(F)C(F)(F)C(F)(F)C(F)(F)F`, for which the result was inactive.

For the molecule `NC(=O)C(F)(F)C(F)(F)C(F)(F)C(F)(F)F`, the outcome was inactive.

As to `O=C(CC(=O)C(F)(F)C(F)(F)F)C(F)(F)F`, the call was inactive.

On to `O=S(=O)(OCC(F)F)C(F)(F)F`, for which the molecule was classed as inactive.

For `C=C(C)C(=O)OCC(F)(F)C(F)(F)C(F)(F)C(F)(F)C(F)(F)C(F)(F)C(F)(F)F`, the call was inactive.

Turning to `O=C(O)C(F)(F)C(F)(F)C(F)(F)C(F)(F)C(F)(F)C(F)(F)C(F)(F)C(F)(F)C(F)(F)C(F)F`, the AC50 is 15.8 µM (active).

As for `O=C(O)C(F)(OC(F)(F)C(F)(OC(F)(F)C(F)(OC(F)(F)C(F)(F)C(F)(F)F)C(F)(F)F)C(F)(F)F)C(F)(F)F` (stereo not given), the call was inactive.

Take `C=CC(=O)OCC(F)(F)C(F)(F)C(F)(F)C(F)(F)C(F)(F)C(F)(F)C(F)(F)F`: the result was inactive.

Take `CCCCCCCCC(F)(F)C(F)(F)C(F)(F)C(F)(F)C(F)(F)C(F)(F)F`: the call was inactive.

Consider `FC(F)(F)C(F)(F)C(F)(F)CI`, for which the result was inactive.

In the case of `O=C(O)C(F)(F)C(F)(F)C(F)(F)C(F)(F)C(F)(F)C(F)(F)C(F)(F)C(F)(F)Cl`, the AC50 was 16.7 µM (active).
